According to PubChem BioAssay (Tox21):
Inconclusive results are not listed. Activity calls are given as the source filed them. Unless noted, the call rests on the fitted dose curve.

Tests used:
[1] = Nuclear factor erythroid 2-related factor 2/antioxidant responsive element (Nrf2/ARE) small molecule agonists: qHTS cell viability counter screen in human keratinocytes (AID 1919968; active means well fitted curve in the direction sought with a large enough effect in the repeat runs; an effect the other way counts as inactive or inconclusive; further: nearly all actives have a fitted effect of over 55% in size; further: potency means the concentration at half of the fitted maximal effect)
Method in brief: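 KeratinoSens HaCaT cells, 1,500/well, preincubated 5 h, then exposed to compounds in DMSO for 23 h at 37 C/5% CO2. Viability read as CellTiter-Fluor fluorescence after 1 h, in the same wells as the ARE-luciferase read.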

[2] = target: Gonadotropin-releasing hormone receptor (Homo sapiens) (UniProt P30968); experiment: Human gonadotropin-releasing hormone receptor (GnRHR) small molecule agonists, calcium flux assay in GnRHR-HEK293 cells (AID 1920063); further: nearly all actives have a fitted effect of over 35% in size
Method in brief: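 HEK293 cells stably expressing human GnRHR were dye-loaded for 1 h at 37 C. Compound was added in agonist mode and fluorescence (Ex/Em 480/540) recorded kinetically for 3 min. Fifteen concentrations, triplicates.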

[3] = target: KiSS-1 receptor (Homo sapiens) (UniProt Q969F8); experiment: Human kisspeptin (KISS1R) small molecule agonists, calcium flux assay in KISS1R-HEK293 cells (AID 1920064; active means well fitted curve in the direction sought with a large enough effect in the repeat runs; an effect the other way counts as inactive or inconclusive)
Method in brief: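 HEK293 cells stably expressing human KISS1R were loaded with calcium dye for 1 h at 37 C, then given compound; fluorescence (Ex/Em 480/540) was read kinetically for 3 min. Fifteen concentrations, triplicate.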

[4] = G protein-coupled receptor (GPCR) small molecule agonists, calcium flux assay: HEK293 wild type cell line counter screen (AID 1920065)
Method in brief: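 Wild-type HEK293 cells plated 18 h, loaded with calcium dye 1 h at 37 C, then compounds added in agonist mode (ATP as positive control). Kinetic fluorescence Ex/Em 480/540 recorded 3 min at 1 sec intervals; 15 concentrations, triplicate.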

[5] = p53 small molecule agonists, cell-based qHTS assay with rat liver microsomes (AID 1963578)
Method in brief: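 Quantitative HTS of the Tox21 10K library: p53RE-bla cells, rat liver microsomes plus NADPH at 0.5 mg/mL final each, 16 h at 37 C, beta-lactamase fluorescence detection.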

[6] = p53 small molecule agonists, cell-based qHTS assay with human liver microsomes: qHTS cell viability counter screen (AID 1963579); further: nearly all actives have a fitted effect of over 45% in size; further: potency means the concentration at half of the fitted maximal effect
Method in brief: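 Viability of p53RE-bla cells is measured as CellTiter-Glo luminescence following a 16 h, 37 C incubation with compound, liver microsomes from human donors and NADPH.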

[7] = p53 small molecule agonists, cell-based qHTS assay with rat liver microsomes: qHTS cell viability counter screen (AID 1963580); further: nearly all actives have a fitted effect of over 45% in size; further: potency means the concentration at half of the fitted maximal effect
Method in brief: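 p53RE-bla HCT-116 cells were exposed 16 h at 37 C to compounds with rat liver microsomes (0.5 mg/mL) and NADPH (0.5 mg/mL). Viability was measured in the same wells as ATP content by CellTiter-Glo luminescence.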

[8] = p53 small molecule agonists, cell-based qHTS assay: qHTS cell viability counter screen (AID 1963581); further: nearly all actives have a fitted effect of over 45% in size
Method in brief: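 p53RE-bla HCT-116 cells, compounds added 5 h after plating and incubated 16 h at 37 C. Cytotoxicity measured in the same wells as intracellular ATP by CellTiter-Glo luminescence after 30 min at room temperature.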

[9] = target: 5-hydroxytryptamine receptor 2A (Homo sapiens) (UniProt P28223); experiment: 5-hydroxytryptamine receptor 2A (HTR2A) small molecule antagonists, cell-based qHTS assay (AID 1963586); further: nearly all actives have a fitted effect of over 45% in size; further: potency means the concentration at half of the fitted maximal effect
Method in brief: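 Antagonist-mode intracellular calcium assay: DOI (4 nM) added after 5 min compound pre-incubation at room temperature to dye-loaded HTR2A-CHO cells. Fluorescence followed for 3 min, sampled every second.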

[10] = target: Muscarinic acetylcholine receptor M1 (Homo sapiens) (UniProt P11229); experiment: Cholinergic receptor muscarinic 1 (CHRM1) small molecule antagonists, cell-based qHTS assay (AID 1963588); further: nearly all actives have a fitted effect of over 40% in size
Method in brief: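 CHRM1-CHO calcium-flux assay, antagonist mode. Cells were seeded 18 h, dye-loaded 1 h at 37 C and given compound for 5 min at RT, then acetylcholine was added at 50nM. FDSS fluorescence was read 3 min; 15 concentrations, three runs.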

[11] = target: Muscarinic acetylcholine receptor M1 (Homo sapiens) (UniProt P11229); experiment: Cholinergic receptor muscarinic 1 (CHRM1) small molecule agonists, cell-based qHTS assay (AID 1963589); further: nearly all actives have a fitted effect of over 35% in size
Method in brief: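 CHO cells stably expressing human CHRM1 were loaded with calcium dye for 1 h at 37 C, then compound was added in agonist mode. Intracellular calcium fluorescence was followed kinetically at 1 s intervals. Fifteen concentrations were tested in three independent runs.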

[12] = cAMP Responsive Elements (CRE) small molecule antagonists, cell-based qHTS assay (AID 1963591; active means well fitted inhibition curve with a large enough effect in the signal ratio in the repeat runs, not every such curve was filed as active; the % refers to the signal ratio)
Method in brief: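 CRE-bla HEK293T cells plated 18 h, then given compound plus NKH477 at 0.25 uM final for 3 h at 37C. Beta-lactamase reporter read with LiveBLAzer B/G FRET substrate after 2 h at room temperature.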

[13] = target: Beta-2 adrenergic receptor (Homo sapiens) (UniProt P07550); experiment: Adrenergic beta2 receptor (ADRB2) small molecule antagonists, cell-based qHTS assay (AID 1963592); further: nearly all actives have a fitted effect of over 50% in size; further: potency means the concentration at half of the fitted maximal effect
Method in brief: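 Cells (CHO, stable ADRB2 overexpression) incubated 18-20hr at 37C; compounds added from DMSO; agonist mix (1nM isoproterenol, 100uM IBMX, 25uM Ro-20-1724) added; 0.5hr RT; d2-cAMP and anti-cAMP-cryptate added; 1hr RT; 665/615 nm read.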

[14] = target: D(2) dopamine receptor (Homo sapiens) (UniProt P14416); experiment: Dopamine D2 receptor (DRD2) small molecule agonists, cell-based qHTS assay (AID 1963594); further: nearly all actives have a fitted effect of over 35% in size
Method in brief: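 HEK293 cells stably expressing human DRD2, pre-treated with PDE inhibitor Ro20-1724 (0.1 mM final) and compound 10 min at room temperature, then stimulated with NKH477 (200nM […]) for 30 min. cAMP read by HTRF (665/620 nm).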

[15] = target: D(2) dopamine receptor (Homo sapiens) (UniProt P14416); experiment: Dopamine D2 receptor (DRD2) small molecule antagonists, cell-based qHTS assay (AID 1963595; active means well fitted inhibition curve with a large enough effect in the signal ratio in the repeat runs, with a control signal flat; the % refers to the signal ratio; further: potency means the concentration at half of the fitted maximal effect)
Method in brief: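 Antagonist mode in DRD2-HEK293 cells: after compound addition with 0.1 mM Ro20-1724, cells received quinpirole (12 nM) and NKH477 (200 nM) for 30 min at room temperature; HTRF cAMP read after 1 h detection.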

[16] = p53 small molecule agonists, cell-based qHTS assay (AID 1963582; active means well fitted activation curve with a large enough effect in the signal ratio in the repeat runs, not every such curve was filed as active; the % refers to the signal ratio)
Method in brief: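 p53RE-bla reporter cells, compounds added in DMSO after 5 h plating, incubated 16 h at 37 C. Beta-lactamase read via 2 h room-temperature LiveBLAzer B/G FRET substrate, fluorescence intensity.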

[17] = cAMP Responsive Elements (CRE) small molecule agonists, cell-based qHTS assay (AID 1963590)
Method in brief: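 CRE-bla HEK 293T cells, 2,000/well in DMEM with 10% dialyzed FBS and 25 mM HEPES, pre-incubated 18 h at 37 C, then exposed to compound 3 h at 37 C. Beta-lactamase reporter read with LiveBLAzer B/G FRET substrate after 2 h at room temperature.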

[18] = target: Beta-2 adrenergic receptor (Homo sapiens) (UniProt P07550); experiment: Adrenergic beta2 receptor (ADRB2) small molecule agonists, cell-based qHTS assay (AID 1963593);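 further: CHO cells stably overexpressing human ADRB2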
Method in brief: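 CHO cells stably over-expressing ADRB2 were plated overnight at 37C, then dosed with compounds plus a stimulation mix containing 100uM IBMX and 25uM Ro-20-1724 for 0.5hr at room temperature. cAMP was measured by HTRF competition, 1hr.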

[19] = p53 small molecule agonists, cell-based qHTS assay with human liver microsomes (AID 1963577);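 further: p53 response element beta-lactamase reporter cells with liver microsomes plus NADPH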
Method in brief: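 HLM-supplemented p53RE-bla reporter assay: 16 h compound exposure at 37 C, microsomes and NADPH each 0.5 mg/mL final, read by fluorescence intensity.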

[20] = target: 5-hydroxytryptamine receptor 2A (Homo sapiens) (UniProt P28223); experiment: 5-hydroxytryptamine receptor 2A (HTR2A) small molecule agonists, cell-based qHTS assay (AID 1963587); further: nearly all actives have a fitted effect of over 30% in size
Method in brief: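 CHO cells stably expressing human HTR2A, plated 18 h, loaded with calcium dye 1 h at 37 C. Agonist mode: compounds added and intracellular calcium fluorescence recorded kinetically for 2 min at 1 sec intervals.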

Measured: Potency

Sequence of D(2) dopamine receptor (Homo sapiens) (P14416 whole entry, looked up): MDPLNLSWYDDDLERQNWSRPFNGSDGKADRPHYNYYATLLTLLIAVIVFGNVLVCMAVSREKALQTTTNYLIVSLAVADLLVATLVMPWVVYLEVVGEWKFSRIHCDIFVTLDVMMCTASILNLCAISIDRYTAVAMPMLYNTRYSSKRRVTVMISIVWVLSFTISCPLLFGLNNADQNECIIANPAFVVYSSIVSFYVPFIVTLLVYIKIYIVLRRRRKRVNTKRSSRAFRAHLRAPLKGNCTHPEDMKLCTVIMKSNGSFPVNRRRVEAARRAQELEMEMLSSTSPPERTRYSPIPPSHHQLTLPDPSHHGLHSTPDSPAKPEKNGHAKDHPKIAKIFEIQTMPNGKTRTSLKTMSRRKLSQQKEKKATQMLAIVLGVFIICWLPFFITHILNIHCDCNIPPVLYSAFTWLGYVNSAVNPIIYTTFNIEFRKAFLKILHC
Sequence of KiSS-1 receptor (Homo sapiens) (Q969F8 whole entry, looked up): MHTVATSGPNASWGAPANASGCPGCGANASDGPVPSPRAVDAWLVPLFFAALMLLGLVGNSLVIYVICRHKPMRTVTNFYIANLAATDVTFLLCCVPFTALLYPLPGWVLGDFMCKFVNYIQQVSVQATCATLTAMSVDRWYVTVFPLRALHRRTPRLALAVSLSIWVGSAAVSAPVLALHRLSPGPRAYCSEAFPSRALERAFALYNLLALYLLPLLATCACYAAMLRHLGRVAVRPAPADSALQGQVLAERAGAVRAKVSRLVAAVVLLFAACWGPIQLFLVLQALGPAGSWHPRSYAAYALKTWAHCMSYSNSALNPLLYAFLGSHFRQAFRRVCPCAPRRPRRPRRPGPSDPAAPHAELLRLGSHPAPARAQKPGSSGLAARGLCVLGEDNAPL
Sequence of Muscarinic acetylcholine receptor M1 (Homo sapiens) (P11229 whole entry, looked up): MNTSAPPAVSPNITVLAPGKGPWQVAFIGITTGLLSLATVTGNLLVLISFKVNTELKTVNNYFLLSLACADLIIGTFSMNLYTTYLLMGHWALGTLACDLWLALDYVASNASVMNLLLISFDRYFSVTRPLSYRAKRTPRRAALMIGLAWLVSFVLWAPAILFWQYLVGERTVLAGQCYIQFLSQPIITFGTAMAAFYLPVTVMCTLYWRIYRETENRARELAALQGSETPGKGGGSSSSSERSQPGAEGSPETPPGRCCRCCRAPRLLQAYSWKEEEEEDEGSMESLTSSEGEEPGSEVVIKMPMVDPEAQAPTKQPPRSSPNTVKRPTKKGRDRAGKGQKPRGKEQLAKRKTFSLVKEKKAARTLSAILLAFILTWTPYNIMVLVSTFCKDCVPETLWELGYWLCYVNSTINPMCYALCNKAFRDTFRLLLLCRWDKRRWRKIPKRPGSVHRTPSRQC
Sequence of Beta-2 adrenergic receptor (Homo sapiens) (P07550 whole entry, looked up): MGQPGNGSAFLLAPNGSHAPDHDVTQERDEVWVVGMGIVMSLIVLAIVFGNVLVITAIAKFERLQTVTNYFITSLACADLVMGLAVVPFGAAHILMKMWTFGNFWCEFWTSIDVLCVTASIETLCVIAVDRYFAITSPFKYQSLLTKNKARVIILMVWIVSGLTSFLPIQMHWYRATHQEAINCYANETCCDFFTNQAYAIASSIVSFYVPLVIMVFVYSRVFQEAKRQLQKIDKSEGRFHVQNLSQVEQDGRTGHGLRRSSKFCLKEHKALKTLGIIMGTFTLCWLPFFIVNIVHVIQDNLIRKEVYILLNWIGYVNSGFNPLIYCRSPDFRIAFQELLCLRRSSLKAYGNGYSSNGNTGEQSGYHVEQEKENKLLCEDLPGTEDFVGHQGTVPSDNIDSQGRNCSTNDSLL
Sequence of Gonadotropin-releasing hormone receptor (Homo sapiens) (P30968 whole entry, looked up): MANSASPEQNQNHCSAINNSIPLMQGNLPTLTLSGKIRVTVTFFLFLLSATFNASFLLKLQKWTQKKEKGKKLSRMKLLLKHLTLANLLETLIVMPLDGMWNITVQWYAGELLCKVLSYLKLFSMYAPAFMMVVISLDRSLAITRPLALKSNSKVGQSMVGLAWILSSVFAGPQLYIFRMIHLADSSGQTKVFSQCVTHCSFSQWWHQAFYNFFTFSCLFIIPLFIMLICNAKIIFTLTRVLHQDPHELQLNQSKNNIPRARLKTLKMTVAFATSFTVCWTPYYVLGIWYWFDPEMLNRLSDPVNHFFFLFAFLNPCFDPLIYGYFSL
Sequence of 5-hydroxytryptamine receptor 2A (Homo sapiens) (P28223 whole entry, looked up): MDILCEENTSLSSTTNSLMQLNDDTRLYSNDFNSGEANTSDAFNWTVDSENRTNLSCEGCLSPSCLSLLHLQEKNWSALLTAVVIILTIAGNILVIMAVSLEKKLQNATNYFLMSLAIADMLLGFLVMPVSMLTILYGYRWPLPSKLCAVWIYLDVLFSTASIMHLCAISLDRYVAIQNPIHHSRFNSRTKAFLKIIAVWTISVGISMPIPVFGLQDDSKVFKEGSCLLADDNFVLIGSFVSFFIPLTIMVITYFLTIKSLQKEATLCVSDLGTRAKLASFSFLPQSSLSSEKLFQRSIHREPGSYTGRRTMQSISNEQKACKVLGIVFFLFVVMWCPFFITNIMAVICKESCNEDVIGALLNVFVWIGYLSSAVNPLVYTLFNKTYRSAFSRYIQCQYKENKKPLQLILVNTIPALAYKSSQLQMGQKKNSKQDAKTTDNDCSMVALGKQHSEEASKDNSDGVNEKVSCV

CC1(CN2CCC(n3c(=O)[nH]c4ccccc43)CC2)OCc2ccccc2-n2cccc21 (stereo not given)
active: [1] 29.8 µM | [9] 1.83 µM | [13] 29.8 µM
not listed: [16] | [17] | [18] | [19] | [20]
inactive: all other assays above

Brc1c(NC2=NCCN2)ccc2nccnc12
not listed: [9] | [10] | [11] | [14] | [19] | [20]
inactive: all other assays above

CCOC(=O)/C=C(C)/C=C/C=C(C)/C=C/c1c(C)cc(OC)c(C)c1C
not listed: [5] | [13] | [16] | [17] | [18]
inactive: all other assays above

CCn1c(=O)c2c(nc(/C=C/c3ccc(OC)c(OC)c3)n2C)n(CC)c1=O
not listed: [9] | [13] | [17] | [18] | [19]
inactive: all other assays above

CCC(C)(CN(C)C)OC(=O)c1ccccc1 (stereo not given)
not listed: [7] | [17] | [19]
inactive: all other assays above

c1ccc2c(c1)ccc1c3ccccc3ccc21
not listed: [7] | [15] | [18] | [19]
inactive: all other assays above

O=[N+]([O-])c1ccc2ncccc2c1
not listed: [8] | [12] | [16] | [18] | [19]
inactive: all other assays above

NC(=O)Nc1nc2ccccc2[nH]1
not listed: [19]
inactive: all other assays above

CCN(CC)c1ccc(N=Nc2ccccc2)cc1
not listed: [17] | [19]
inactive: all other assays above

CN(C)c1ccc(C=O)cc1
not listed: [5] | [9] | [15]
inactive: all other assays above

NO
not listed: [11] | [15] | [17] | [19]
inactive: all other assays above

Cc1c(C(=O)O)cccc1[N+](=O)[O-]
active: [6] 23.3 µM
not listed: [18] | [19]
inactive: all other assays above

CC(C(=O)O)c1ccc2c(c1)[nH]c1ccc(Cl)cc12 (stereo not given)
not listed: [5] | [8] | [11] | [12] | [16] | [17]
inactive: all other assays above

CC(C)(C)CC(C)(C)c1ccccc1O
active: [1] 27.4 µM | [6] 41 µM | [7] 41 µM | [15] 61.4 µM
inactive: [2] | [3] | [4] | [5] | [10] | [11] | [13] | [14]

O=C1CCc2ccc(OCCCCN3CCN(c4cccc(Cl)c4Cl)CC3)cc2N1
inactive: [2] | [3] | [4] | [5] | [6] | [7] | [11]
active: [1] 21.1 µM

COC(=O)/C=C/C(C)=C\C=C\C(C)=C\C=C\C=C(C)\C=C\C=C(C)\C=C\C(=O)O
not listed: [12] | [16] | [18] | [19]
inactive: all other assays above
